Measurements from PubChem BioAssay AID463173 (ICCB-Longwood Screening Facility, Harvard Medical School, 2010).
Out of some 52,000 compounds screened, about 4,300 (8.3%) were called active. No stated cut-off is given here; in the data, active means survival mostly below about 52% (no sharp cut-off); inactive means mostly above about 56%. The full list was thinned out, with actives kept by preference.

These molecules were tested on DeltatarO mutant (assay: S. aureus survival, RN4220 and DeltatarO strains – OD600, teichoic acid synthesis inhibitors, primary screen (AID 463173)). Settings: S. aureus RN4220 wild type/DeltatarO growth, OD600, 18 h, hits give low values, screened at 18.75 µg/mL (by protocol).

Compound	survival
CCSc1nsc(NC(=O)Nc2cccc(F)c2)n1	1% (active)
COc1cc(NC(=O)N2CCN(c3cc(-c4noc(C)n4)ccc3C)CC2)cc(OC)c1OC	55% (inactive)
O=C(CNCCCN1CCOCC1)Nc1ccc(OC(F)(F)F)cc1	99% (inactive)
COc1cc(C(=O)Nc2c(C(=O)Nc3ccccc3F)oc3ccccc23)cc(OC)c1OC	52% (inactive)
Cc1cc(C)cc(NC(=O)Cn2cc(C(=O)c3cccs3)c3ccccc32)c1	60% (inactive)
Cc1cc(C)c2oc(-c3ccc(NC(=O)c4cc(Br)ccc4Cl)cc3)nc2c1	89% (inactive)
Cc1ccc(CSc2oc(-c3cccs3)nc2S(=O)(=O)c2ccc(C)cc2)cc1	135% (inactive)
CCCCNC(=O)c1[nH]c2ccccc2c1Sc1ccc(C)cc1	75% (inactive)
Cc1cc(C)n2nc(NCc3ccccc3Cl)nc2n1	90% (inactive)
Cc1cc(C)nc(SC2=CS(=O)(=O)c3ccccc32)n1	88% (inactive)
O=C(c1ccccc1Cl)N(Cc1ccco1)Cc1cc2cc3c(cc2nc1Cl)OCO3	103% (inactive)
CSc1cccc(NC(=O)N2CCN(S(=O)(=O)c3ccc4c(ccn4C)c3)CC2)c1	58% (inactive)
CN(C)C(=O)c1c(NC(=O)c2ccccc2F)sc2c1CCCC2	76% (inactive)
COc1ccccc1NC(=O)C1=C(C)Nc2nc(SCc3cc(C)ccc3C)nn2C1c1ccccc1 (stereo not drawn)	116% (inactive)
O=C(CSc1oc(-c2ccco2)nc1S(=O)(=O)c1ccc(Cl)cc1)c1ccc(Cl)cc1	80% (inactive)
Cc1ccc(-c2nnc(SCC(=O)NCc3ccccc3)o2)cc1	142% (inactive)
CCOc1ccc(CNC(=O)c2ccc3c(c2)nc2n3CCOC2)cc1OC	6% (active)
CC(=O)Nc1nonc1-c1nnc(SCC(=O)Nc2ccc(C)cc2)n1-c1ccccc1	53% (inactive)
COc1ccc(CCN=C(N)Nc2nc(C)cc(C)n2)cc1	39% (active)
COC(=O)CC(=O)CSc1nc(C)cc(C(F)(F)F)c1C#N	83% (inactive)

Compound	survival
CCn1c(C)c(C2N3CC4(C)CN2CC(C)(C3)C4=O)c2ccccc21 (stereo not drawn)	92% (inactive)
Cc1nc2c(C(=O)NCCc3ccc(Cl)cc3)c[nH]n2c(=O)c1Cc1ccc(Cl)cc1	-14% (active)
CCOc1ccc(NC(=O)C(NS(=O)(=O)c2ccc3c(c2)CCN3C(C)=O)C(C)C)cc1 (stereo not drawn)	124% (inactive)
Cc1ccc(CCNC(=O)C2CCCN(c3nnc(C)c4c(C)n(-c5ccccc5)nc34)C2)cc1 (stereo not drawn)	80% (inactive)
CCCCNC(=O)C1CCN(Cc2cccc(OC)c2O)CC1	78% (inactive)
CC(C(=O)O)N1C(=O)NC2NC(=O)NC21 (stereo not drawn)	54% (active)
CCCCc1nn2c(=O)cc(COC(=O)c3ccccc3NC(=O)c3ccccc3OC)nc2s1	84% (inactive)
O=C(NCc1ccccc1Cl)c1cc2ccccc2o1	74% (inactive)
CCOc1ccc(CNC(=O)Cn2c(=O)c3cccn3c3ccc(F)cc32)cc1	80% (inactive)
Cc1ccc(S(=O)(=O)NCCc2nnc3ccc(SCc4ccccc4F)nn23)cc1	76% (inactive)
COc1cccc(C2CC(=O)Nc3cc(OC)c(OC)c(OC)c32)c1OC(C)C (stereo not drawn)	93% (inactive)
COc1ccc(OC)c(/C=N/c2ncn[nH]2)c1	101% (inactive)
Cc1ccc(NC(=O)CSc2nc3c(c(=O)[nH]2)CN(Cc2ccccc2)CC3)cc1Cl	70% (inactive)
Cc1ccc(C)c(NC(=O)CN2C(=O)CSc3nc(C)cc(C)c32)c1	103% (inactive)
CCc1ccc(CSc2nc(-c3ccccc3OC)nc3c2Cc2c(CO)cnc(C)c2O3)cc1	90% (inactive)
Fc1ccc(C(NCCc2ccccc2)c2nnc(-c3ccccc3Cl)o2)cc1 (stereo not drawn)	104% (inactive)
CCCN(c1ccc(C(C)C)cc1)S(=O)(=O)c1ccc2c(c1)n(C)c(=O)c(=O)n2C	84% (inactive)
O=C(CSc1nnc(COc2ccc(Cl)cc2)o1)Nc1ccccc1	51% (inactive)
CSc1nc2c(c(=O)[nH]1)C(c1cccc(F)c1F)CC(=O)N2 (stereo not drawn)	111% (inactive)
COc1ccc(C(=O)Nc2cc(C)c(O)c(-c3nc4ccccc4s3)c2)cc1OC	51% (inactive)

Compound	survival
COc1ccc(CCNC(=O)Cn2cc(C(=O)c3ccccc3)c(=O)c3ccc(C)nc32)cc1OC	124% (inactive)
Cc1cn(C)c(CC(=O)N2CCN(c3ccccc3F)CC2)c1C(=O)O	89% (inactive)
Cc1ccc(CSc2nc(N)cc(N)n2)cc1	114% (inactive)
COc1cccc(N2CC(NC(=O)c3ccco3)CC2=O)c1 (stereo not drawn)	37% (active)
CCc1ccc2occ(CC(=O)Nc3ccc(C)c(C)c3)c2c1	102% (inactive)
CN1CCN(C(CNC(=O)c2ccccc2)c2ccc3c(c2)OCO3)CC1 (stereo not drawn)	76% (inactive)
COc1ccc(-c2noc(N3CCN(c4ccc(Cl)cc4)CC3)n2)cc1OC	80% (inactive)
Cc1ccc2c(c1)c1c(c(=O)n(-c3ccccc3C)c(=O)n1Cc1ccccc1F)n2C	73% (inactive)
Cc1cccc(NC(=O)c2cc3c(C)nn(-c4ccccc4)c3s2)c1	6% (active)
COc1ccc(OCCCCn2c(-c3ccc(Cl)cc3)nc3ccccc3c2=O)cc1	34% (active)
COc1cccc(CN2C(=O)C3(SCC(=O)N3c3ccc(C(C)C)cc3)c3ccccc32)c1 (stereo not drawn)	55% (inactive)
CC1(C)CC(=O)C2=C(C1)OC(N)=C(C#N)C2c1ccc2c(c1Cl)OCO2 (stereo not drawn)	97% (inactive)
CCOC(=O)c1sc(NC(=O)CSc2nnc(Cn3nnc4ccccc43)n2C)nc1C	94% (inactive)
Cc1ccc2c(c1)c(=O)c1ccccc1n2CCCC(=O)Nc1ccc(Cl)cc1C	45% (active)
Cc1ccc(NC(=O)Nc2ccc3nc(N4CCN(C)CC4)cc(C)c3c2)cc1F	96% (inactive)
Cc1csc2nc(COC(=O)c3ccccc3NC(=O)c3ccc(F)cc3)cc(=O)n12	55% (inactive)
CCOc1ccc(/C=C/C(=O)NCc2ccco2)cc1OC	83% (inactive)
N#C/C(=C\c1ccc(-c2ccccc2C(=O)O)o1)c1nc2ccccc2[nH]1	76% (inactive)
